Screening results: PubChem BioAssay, several laboratories
Only some compounds are listed: those with a hit (about 1.5% of all), similar ones and a draw of the others.
VHR inh abs: inhibitors of human VHR1 phosphatase (DUSP3); recombinant VHR phosphatase, pNPP absorbance; inhibition, % at 13.3 µM; 290,000 compounds, 0.52% hits; AID 1654; in the data active = inhibition above about 50%
PrPC surface inh: cell surface PrPC inhibition, primary TR-FRET screen; AID 720596; TR-FRET read-out; 370,000 compounds, 0.43% hits; inhibition, % at 13.8 µM; P04156; in the data active = inhibition above about 24%
TcdB inh: blocks C. difficile toxin B glycohydrolase activity; TcdB glycohydrolase enzymatic assay, plate reader; inhibition, % at 9.99 µM; 350,000 compounds, 0.24% hits; AID 652162; in the data active = inhibition above about 10%
Vc quorum ag: inducers of Vibrio cholerae quorum light production without autoinducers; V. cholerae BH1578 lux reporter, luminescence, 6 h; activation, % at 18.7 µM; 350,000 compounds, 0.16% hits; AID 588436; in the data active = activation mostly above about 9.7%, no sharp cut-off
CCHF vOTU inh: blocks the CCHF virus ovarian tumor domain protease; inhibition, % at 11.5 µM; CCHFV vOTU protease, Pep-AMC fluorescence; AID 651958; 370,000 compounds, 0.55% hits; in the data active = inhibition above about 30%
PriA SSB inh: inhibitors of Klebsiella pneumoniae PriA binding to SSB C-terminal tail. AlphaScreen SSBct-PriA binding, biotinylated peptide. inhibition, % at 33 µM. 430,000 compounds, 0.6% hits. AID 1272365; in the data active = inhibition mostly above about 37%, no sharp cut-off; inactive = mostly below about 20%
Numbers stand for hits; - = inactive; . = no result shown; ! = not active in a repeat.

SMILES	VHR inh abs	PrPC surface inh	TcdB inh	Vc quorum ag	CCHF vOTU inh	PriA SSB inh
CNC(=O)N(O)C1N(/N=C/c2cccs2)C(=S)SC1(C)C (stereo not drawn)	-	-	10	-	-	-
Cn1nnnc1Sc1ncnc2scc(-c3ccc(F)cc3)c12	-	-	.	-	-	-
O=C(Nc1cccc(-c2cn3ccsc3n2)c1)c1cccc(C(F)(F)F)c1	.	.	.	.	.	-
CCN(Cc1cnc2ccccn12)C(=O)C1c2ccccc2Oc2ccccc21	.	.	.	.	.	-
CCCn1nnnc1NCc1cccc(Cl)c1	53	-	-	-	-	-
O=C(c1ccc(N2CCCCC2)c([N+](=O)[O-])c1)N(Cc1ccccc1)c1ccccn1	-	-	.	-	-	52
CC(=O)Nc1ccc(O)cc1	.	-	25	-	-	-
CCOc1ccc(NC(=O)N2CCn3cccc3[C@H]2c2ccncc2)cc1	.	.	.	.	.	-
COC(=O)[C@@]12CCCCN1[C@H](c1ccc(-c3ccccc3)c(OC)c1)[C@H]1C(=O)N(C)C(=O)[C@H]12	.	-	12.3	-	-	-
Cc1ccc2c(c1)c(=O)c1c3n2CCN(CC#N)C3CC1 (stereo not drawn)	-	-	-	-	-	-
COC(=O)C[C@H]1CC[C@@H]2[C@@H](COc3ccc(NC(=O)c4ccc(OC)cc4)cc3C(=O)N2C)O1	.	.	12.1	.	.	.
COC1=C(N)C(=O)c2nc(-c3nc(C(=O)O)c(C)c(-c4ccc(OC)c(OC)c4O)c3N)ccc2C1=O	-	.	.	179	.	-
CN1CCCC(C(=O)c2ccccc2)C1 (stereo not drawn)	-	-	.	-	-	-
Cc1cc(C)nc(Nc2nc(C(=O)Nc3ccc(Br)cc3C)cs2)n1	.	.	.	.	.	-
CCCCCCSCc1ccc(O)c2ncccc12	.	.	.	.	.	82.8
CCn1cc(NC(=O)N2CCN(c3cccc(Cl)c3)CC2)c2ccccc21	.	.	.	.	.	31.0
O=C(c1cc(C2CC2)on1)N1CCC(Oc2cnccn2)CC1	.	.	.	.	.	-
CC(=O)c1ccc2c(c1)C1C(Cl)C(Sc3ccccc3[N+](=O)[O-])CC1C(C(=O)O)N2 (stereo not drawn)	-	-	.	-	-	46
CCOC(=O)N1CCN(c2cc(NCCC(=O)O)c3c4c(onc24)-c2ccccc2C3=O)CC1	-	.	.	-	.	-
CC(=O)Nc1ccc(-c2sc(Nc3cccc4ccccc34)n[n+]2-c2ccccc2)cc1	-	-	-	-	-	63
COc1ccc(N2C(=O)C3C4C=CC(C5CC45)C3C2=O)c([N+](=O)[O-])c1 (stereo not drawn)	-	-	.	16.7	-	-
O=C(COc1ccc(F)cc1)N1CC(N2C(=O)C3CC=CCC3C2=O)C1 (stereo not drawn)	.	.	.	.	.	-
CCCC(=O)Nc1ccc2c(c1)OC[C@H](C)N(CC1CCCC1)C[C@@H](C)[C@H](OC)CN(C)C2=O	.	.	-	.	.	.
CCN1CCCc2cc(CCNC(=O)c3ccc4c(c3)OCO4)ccc21	.	.	.	.	.	65.0
Oc1ccc(CN2CCN(Cc3ccccc3)CC2)c2cccnc12	.	-	.	-	-	103
SMILES	VHR inh abs	PrPC surface inh	TcdB inh	Vc quorum ag	CCHF vOTU inh	PriA SSB inh
Cn1nc(N2CCC(C(=O)N[C@H]3CCSC3=O)CC2)ccc1=O	.	.	.	.	.	-
CCCCCCCCn1c(NS(=O)(=O)c2ccccc2)c(S(=O)(=O)c2ccc(C)cc2)c2nc3ccccc3nc21	.	.	.	.	.	-
CCCCCCCCSCc1ccc(O)c2ncccc12	.	.	.	.	.	73.2
CCOC(=O)c1c(C)oc2c1c1c(c3ccccc32)OCN(Cc2ccccn2)C1	-	-	.	-	-	57.0
O=C1CC(Sc2nnc(-c3ccccc3)o2)C(=O)N1c1ccccc1 (stereo not drawn)	-	-	.	-	-	-
CCN1CCCc2cc(CCNC(=O)c3ccc(OC)c(OC)c3)ccc21	.	.	.	.	.	64.0
O=C(CC1CSc2nc3c(cnn3-c3cccc(Cl)c3)c(=O)n21)NCc1ccco1 (stereo not drawn)	.	.	.	.	.	-
O=C(O)[C@@H]1CCCC[C@@H]1C(=O)N1CCc2ccccc2C1CN1C(=O)c2ccccc2C1=O (stereo partly drawn)	-	-	.	-	-	54.8
CCOC(=O)N1CCN(C(=O)CC(=O)Nc2ccc3nc4n(c(=O)c3c2)CCCCC4)CC1	-	-	.	-	-	-
CN(C)Cc1c(O)c(Cl)cc2c3c(c(=O)oc12)CCCC3	-	-	.	.	-	-
O=S(=O)(NCCN1CCC(c2cccs2)CC1)c1ccc(OC(F)(F)F)cc1	.	.	.	.	.	-
Cc1nc(-c2ccccc2Cl)sc1CNC(=O)C1CCCO1 (stereo not drawn)	.	.	.	.	.	-
N#Cc1ccccc1Cn1nc(-c2cccnc2)n(C2CC2)c1=O	.	.	.	.	.	-
O=C(NCc1cccc(CNC(=O)C(=O)NCC2CCCO2)c1)C(=O)NCC1CCCO1 (stereo not drawn)	-	-	-	227.4	-	-
c1ccc(-c2csc3nnc(SCc4ccc5c(c4)OCCO5)n23)cc1	-	-	.	-	-	39.9!
O=C(Nc1cnn(CC2COc3ccccc3O2)c1)c1ncn[nH]1 (stereo not drawn)	.	.	.	.	.	-
